Hits are enriched below; roughly 8.3% of the tested compounds scored in any of these assays.
Lassa entry inh = Lassa virus entry inhibition; Lassa virus pseudotype entry inhibition, cell reporter; Potency, µM (titrated, usually from 37.9 µM), for inactives: at the top dose activity change, negative = inhibition, actives largely listed as inhibitors; hit rate 1.2% among 300,000; AID 540256; calls by dose curve; tested in HEK293 cells; further: potency means the concentration at half of the fitted maximal effect; nearly all actives have a fitted effect of over 50% in size
HCV inh = blocks hepatitis C virus | Huh7.5.1 HCVcc-Cre infection, luciferase reporter, 44 h | Potency, µM (titrated, usually from 41.8 µM), inactives show at the top dose activity change, negative = inhibition, most hits filed as inhibitors | hit rate 3.4% among 340,000 | AID 651820; further: potency means the concentration at half of the fitted maximal effect
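Cells (1,000/well) were plated 4 h before compound, then infected with HCVcc-Cre virus (~0.5 moi). After 44 h further culture, infection was read as luciferase luminescence following a 15 min substrate incubation at room temperature.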
Giardia FBPA inh = Giardia lamblia aldolase inhibition; A8B2U2; purified Giardia FBPA; Potency, µM (top dose mostly 59.6 µM), for inactives: at the top dose activity, negative = inhibition, actives largely listed as inhibitors; hit rate 0.71% among 290,000; AID 2451; further: potency means the concentration at half of the fitted maximal effect; nearly all actives have a fitted effect of over 55% in size
Target sequence (A8B2U2 whole entry, looked up): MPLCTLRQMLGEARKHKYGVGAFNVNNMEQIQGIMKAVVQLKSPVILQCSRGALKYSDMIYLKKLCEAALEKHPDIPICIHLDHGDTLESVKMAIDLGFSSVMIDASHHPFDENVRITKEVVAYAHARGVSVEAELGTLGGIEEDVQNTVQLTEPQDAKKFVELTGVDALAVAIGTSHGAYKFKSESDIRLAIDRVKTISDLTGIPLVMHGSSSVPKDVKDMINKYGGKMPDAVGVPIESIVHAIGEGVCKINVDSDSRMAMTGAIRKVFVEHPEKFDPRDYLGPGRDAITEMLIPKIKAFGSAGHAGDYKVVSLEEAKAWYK
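40 nM FBPA preincubated 10 min at RT with compound (up to 57.5 uM final), then substrate plus GAPDH/TPI/NAD/arsenate coupling and diaphorase/resazurin added. Fluorescence read after 20 min at RT, 525/598 nm.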
FMDV inh = foot and mouth disease virus antiviral activity. FMDV antiviral cell-based qHTS. Potency, µM (highest dose often 57.9 µM), without a hit: at the highest dose activity change, negative = inhibition, actives largely listed as inhibitors. hit rate 1.2% among 410,000; calls by dose curve; tested in HEK293T cells; further: read-out not given here; potency means the concentration at half of the fitted maximal effect; nearly all actives have a fitted effect of over 45% in size
Marburg entry inh = blocks Marburg virus binding to or entry into cells | hit rate 1.8% among 300,000 | Potency, µM (highest dose often 37.8 µM), for inactives: top-dose activity change, negative = inhibition, hits mostly inhibitors | Marburg virus pseudotyped entry inhibition, cell reporter; calls by dose curve; tested in HEK293 cells; further: potency means the concentration at half of the fitted maximal effect
HCMV inh = inhibitors of human cytomegalovirus; HFF cells, HCMV-luciferase reporter, 72 h; stronger effect = lower value; hit rate 4.5% among 410,000; activity change, negative = inhibition, % at 57.5 µM; in the data active means activity change below about -60%; inconclusive means no clear call, values can overlap the other calls; inactive means above about -39%
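Compounds were evaluated in HFFs infected with an HCMV luciferase reporter virus (MOI 1 PFU/cell). Luciferase in lysates collected 72 h post infection served as the replication measure.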
Numbers without * were called inactive; [ ] = another dose, or the depositor's remark. Unless noted, the call rests on the fitted dose curve; in most records, active means well fitted curve in the direction sought with a large enough effect; inconclusive means small, poorly fitted or top-dose-only effect, or another doubt; inactive means no such curve, though single readings can be large; an effect the other way counts as inactive or inconclusive. On the % scale 0 is the no-effect control and ±100 the full control effect.

Results for CCN(CC)S(=O)(=O)c1ccc(C)c(NC(=S)N2CCN(c3ccccn3)CC2)c1 ?
Lassa entry inh: 10µM*; HCV inh: 22µM*; Giardia FBPA inh: 7%; FMDV inh: -15%; Marburg entry inh: inconclusive; HCMV inh: -40

Results for CN(C)C(=C(C#N)C#N)N1CCN(c2ccc(Cl)cc2)CC1 ?
Lassa entry inh: 1%; HCV inh: 3%; Giardia FBPA inh: 4%; FMDV inh: -9%; Marburg entry inh: 0%[46.1 µM]; HCMV inh: inconclusive

Results for CS(=O)(=O)c1ccc2nc(NC(=O)CN3CCN(Cc4ccccc4)CC3)sc2c1 ?
Lassa entry inh: 10%; HCV inh: -3%; Giardia FBPA inh: 0%; FMDV inh: -14%; Marburg entry inh: 3%; HCMV inh: -32

What do the screens show for `O=c1c2ccccc2nc(N2CCN(c3cccc(Cl)c3)CC2)n1-c1ccccc1`?
Lassa entry inh: inconclusive; FMDV inh: inconclusive; Marburg entry inh: inconclusive; HCMV inh: 37

What do the screens show for `Cc1cc(Br)cnc1NC(=S)Nc1ccc(F)cc1F`?
Lassa entry inh: 4%[46.1 µM]; HCV inh: 10µM*; Giardia FBPA inh: -24%; FMDV inh: 8%; Marburg entry inh: inconclusive; HCMV inh: -25

How did Cc1cccc2sc(NC(=O)c3ccc(Cl)s3)nc12 do in these assays?
HCV inh: 10µM*; Giardia FBPA inh: -5%; FMDV inh: -9%; HCMV inh: 90

How did O=S(=O)(NC(=S)c1ccccc1)c1ccccc1 do in these assays?
Lassa entry inh: 11%[46.1 µM]; HCV inh: inconclusive; FMDV inh: 6%; Marburg entry inh: 1%[46.1 µM]; HCMV inh: -36

Results for Cn1cc([N+](=O)[O-])c(C(=O)Nc2sc3c(c2C#N)CCC3)n1 ?
HCV inh: -1%; FMDV inh: 10%; HCMV inh: -101*

How did Cc1cc2c(n1-c1ccc(C(=O)NCc3ccccc3Cl)cc1)CCCC2 do in these assays?
Lassa entry inh: inconclusive; FMDV inh: -8%; HCMV inh: inconclusive

What do the screens show for `O=C(c1ccco1)N1CCN(Cc2ccc(Cl)cc2)CC1`?
Lassa entry inh: 3%; HCV inh: 17%; Giardia FBPA inh: inconclusive; FMDV inh: -14%; Marburg entry inh: -21%[46.1 µM]; HCMV inh: -1

Results for O=C(NNc1nc2c(F)cc(F)cc2s1)c1ccccc1 ?
Lassa entry inh: 5%[46.1 µM]; HCV inh: 14%; Giardia FBPA inh: 3%; FMDV inh: 13%; Marburg entry inh: inconclusive; HCMV inh: -70*

What do the screens show for `CCOc1ncccc1C(=O)Nc1ccc(OC)c(S(=O)(=O)N2CCCCC2)c1`?
Lassa entry inh: -18%; HCV inh: inconclusive; Giardia FBPA inh: 3%; FMDV inh: -28%; Marburg entry inh: -2%[46.1 µM]; HCMV inh: 5

How did COc1cc([N+](=O)[O-])cc(/C=N/NC(=O)c2cccnc2)c1O do in these assays?
HCV inh: 16%; Giardia FBPA inh: 12%; FMDV inh: -10%; HCMV inh: -88*

How did O=C(Nc1ccc(-c2nc3ccccc3o2)cc1)c1ccc(N2C(=O)C3C4C=CC(C4)C3C2=O)cc1 (centres undefined) do in these assays?
Lassa entry inh: 15µM*; HCV inh: 4µM*; Giardia FBPA inh: 8%; Marburg entry inh: -38%; HCMV inh: -18

What do the screens show for `Cc1cccc(-c2noc(CN(C(C)C)S(=O)(=O)c3ccc(Br)cc3)n2)c1`?
Lassa entry inh: -16%[46.1 µM]; FMDV inh: -15%; Marburg entry inh: 7%[46.1 µM]; HCMV inh: -29

How did O=C(CCl)Nc1cccc(S(=O)(=O)NC2=NCCCCC2)c1 do in these assays?
HCV inh: 6.3µM*; FMDV inh: inconclusive; HCMV inh: -102*

What do the screens show for `CCOc1ccc(CN(C)C(=O)c2ccc(S(=O)(=O)N(C)c3ccccc3OC)cc2)cc1`?
HCV inh: 11µM*; FMDV inh: 22µM*; HCMV inh: inconclusive

What do the screens show for `CS(=O)(=O)N1CCc2cc(C(=O)Nc3ccc(Br)cc3)ccc21`?
HCV inh: inconclusive; Giardia FBPA inh: 1%; FMDV inh: -16%; HCMV inh: 16

Results for CC(=O)O[C@H]1CC[C@]2(C=O)C3CC[C@]4(C)[C@@H](C5=CC(=O)OC5)CC[C@]4(O)C3CC[C@]2(O)C1 (some centres undefined) ?
Giardia FBPA inh: 0%

What do the screens show for `C[C@H]1O[C@@H](OC2CC[C@]3(C=O)[C@H]4CC[C@]5(C)[C@@H](C6=CC(=O)OC6)CC[C@]5(O)[C@@H]4CC[C@]3(O)C2)CC2OC(C)(C)OC21` (some centres undefined)?
HCV inh: 1µM*; Giardia FBPA inh: inconclusive; FMDV inh: inconclusive; HCMV inh: -97*

Results for Cc1ccc(C(=O)Nc2ncc(Cc3ccccc3)s2)o1 ?
Lassa entry inh: inconclusive; HCV inh: inconclusive; Giardia FBPA inh: -5%; FMDV inh: -10%; Marburg entry inh: 5.2µM*; HCMV inh: -8

How did Cc1ccc(N(CC(=O)NCc2ccc(OC(C)C)cc2)S(=O)(=O)N(C)C)cc1 do in these assays?
Lassa entry inh: 5µM*; FMDV inh: inconclusive; HCMV inh: -4

What do the screens show for `CCc1ccc2c(COC(=O)c3n[nH]c4ccccc34)cc(=O)oc2c1`?
Lassa entry inh: -21%; HCV inh: 10µM*; Giardia FBPA inh: -5%; FMDV inh: 7%; Marburg entry inh: inconclusive; HCMV inh: 94

How did Cc1nccc(-c2cccc(N/N=C(\C#N)C(=O)c3ccccc3)c2)n1 do in these assays?
HCV inh: -5%; Giardia FBPA inh: -3%; FMDV inh: inconclusive; HCMV inh: inconclusive

Results for c1ccc2c(c1)[nH]c1c(N3CCOCC3)ncnc12 ?
Lassa entry inh: -2%; HCV inh: inconclusive; Giardia FBPA inh: -7%; Marburg entry inh: -10%; HCMV inh: -32

Results for c1csc(CNc2ccnc(-c3ccoc3)n2)c1 ?
Giardia FBPA inh: -10%; FMDV inh: 9%

How did COC(=O)c1ccccc1C(=O)N1CCc2c(cnc(C)c2CNC(=O)c2ccccc2F)C1 do in these assays?
FMDV inh: -1%

How did Cn1c(SCC(=O)NCc2ccccc2)nc2ccccc21 do in these assays?
Lassa entry inh: 10%; HCV inh: 14%; Giardia FBPA inh: 2%; FMDV inh: -13%; Marburg entry inh: 21%; HCMV inh: -100*

How did Cc1ccc(S(=O)(=O)N2CCN(C(=O)C3COc4ccccc4O3)CC2)cc1C (centres undefined) do in these assays?
Lassa entry inh: -20%[14.3 µM]; Giardia FBPA inh: 1%; FMDV inh: 1%; Marburg entry inh: -9%; HCMV inh: -25

Results for CC(C)C(C)NC(=O)COc1ccc(Sc2ccc(OCC(=O)NC(C)C(C)C)cc2)cc1 (centres undefined) ?
Lassa entry inh: inconclusive; HCV inh: inconclusive; Giardia FBPA inh: -6%; FMDV inh: inconclusive; Marburg entry inh: inconclusive; HCMV inh: -88*
